# Laboratory results from PubChem BioAssay (NCATS).
# Results filed as inconclusive are left out. The source made the active and inactive calls. The call rests on the fitted dose curve; in most records, active means well fitted cell-killing curve with a large enough effect; inconclusive means small, poorly fitted or top-dose-only effect, or effect the other way; inactive means no such curve, though single readings can be large or run the other way.
# Experiment: Quantitative High-Throughput drug screen in 47 multiple myeloma cell lines against the NCATS MIPE library collection: FR4_PLB cell viability assay (AID 1918924; further: nearly all actives have a fitted effect of over 35% in size)
# Conditions: FR4_PLB myeloma cells viability, CellTiter-Glo ATP, 48 h; series mostly up to 45.8 µM
# Procedure, shortened: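 Relative luminescence from CellTiter-Glo served as the viability signal, referenced to DMSO-treated (100%) and cell-free medium (0%) controls. Treatment lasted 48 hours at 37C with 500 cells per well.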
# Potency means the concentration at half of the fitted maximal effect.
row,SMILES,Potency
1,N#Cc1c(N(CC(=O)O)CC(=O)O)sc(C(=O)O)c1CC(=O)O,inactive
2,COc1nccc(-c2c(-c3ccc(F)cc3)ncn2C2CCC(O)CC2)n1 (centres undefined),inactive
3,CC1(COc2ccc3c(c2)ncn3-c2ccc3cccc(N4CCC(N)CC4)c3n2)COC1,1.48 µM (active)
4,NCc1c[nH]c(=S)n1[C@H]1CCc2c(F)cc(F)cc2C1,14.8 µM (active)

# Experiment: Quantitative High-Throughput drug screen in 47 multiple myeloma cell lines against the NCATS MIPE library collection: Delta47_JCRB cell viability assay (AID 1918925; further: nearly all actives have a fitted effect of over 45% in size)
# Conditions: Delta47 myeloma viability, CellTiter-Glo ATP, 48 h; series mostly up to 45.8 µM
# Procedure, shortened: (§1)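 CellTiter-Glo luminescence (ATP) after 48 h compound exposure, 37C/5% CO2; 500 cells/well; MIPE 4.0 approved/investigational drugs pinned in; DMSO = 100%, media only = 0% viability.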
row,SMILES,Potency
1,Cc1cc(CS(=O)(=O)c2ccccc2)cc(OCc2ccc(CN3CCC[C@H]3CO)cc2)c1,14.8 µM (active)
2,COc1cc(C=CC(=O)O)ccc1O,inactive
3,Cc1cccc(Nc2nc(N[C@@H]3CCCC[C@H]3N)ncc2C(N)=O)c1,0.187 µM (active)
4,CC(C)(F)C[C@H](N[C@@H](c1ccc(-c2ccc(S(C)(=O)=O)cc2)cc1)C(F)(F)F)C(=O)NC1(C#N)CC1,inactive
5,C=C1[C@H](n2cnc3c(=O)[nH]c(N)nc32)C[C@H](O)[C@H]1CO,3.32 µM (active)
6,CC[C@H](C)n1cc(C)c2c(C(=O)NCc3c(C)cc(C)[nH]c3=O)cc(-c3ccc(N4CCNCC4)nc3)cc21,20.9 µM (active)
7,Cc1nc(NC(=O)N2CCC[C@@H]2C(N)=O)sc1-c1csc(C(C)(C)C)n1,3.32 µM (active)
8,CCOC(=O)[C@H]1O[C@H]1C(=O)N[C@@H](CC(C)C)C(=O)NCCC(C)C,inactive
9,OC(c1cc(C(F)(F)F)nc2c(C(F)(F)F)cccc12)C1CCCCN1 (centres undefined),26.4 µM (active)
10,CC(=O)N1CCN(c2ccc(OCc3nn(C)c(C)c3-c3cccc4c(CCCOc5cc(C)c(Cl)c(C)c5)c(C(=O)O)n(Cc5cccnc5)c34)cc2)CC1,4.69 µM (active)
11,CCC(=O)NCC[C@@H]1CCc2ccc3c(c21)CCO3,inactive
12,CC1=C(CC(=O)O)c2cc(F)ccc2C1=Cc1ccc(S(C)=O)cc1 (centres undefined),3.72 µM (active)
13,Oc1cc(O)cc(C=Cc2ccc(O)c(O)c2)c1,4.69 µM (active)
14,CC(C)n1c(C=C[C@H](O)C[C@H](O)CC(=O)O)c(-c2ccc(F)cc2)c2ccccc21,18.7 µM (active)
15,CCC[C@@H](NC(=O)[C@@H]1[C@H]2CCC[C@@H]2CN1C(=O)[C@@H](NC(=O)[C@@H](NC(=O)c1cnccn1)C1CCCCC1)C(C)(C)C)C(=O)C(=O)NC1CC1,14.8 µM (active)
16,O=C(NC[C@H](O)CO)c1ccncc1Nc1ccc(I)cc1F,11.8 µM (active)
17,Cc1ccc(NC(=O)Nc2cc(C(F)(F)F)ccc2F)cc1Nc1ccc2c(c1)NC(=O)C2=Cc1ccc[nH]1,4.69 µM (active)
18,CN1[C@H]2CC[C@H]1CC(OC(=O)c1c[nH]c3ccccc13)C2 (some centres undefined),4.18 µM (active)
19,Cc1c(-c2cccc3c(CCCOc4cccc5ccccc45)c(C(=O)O)n(Cc4cccnc4)c23)c(COc2ccc(N3CCN([S+](=O)([O-])N(C)C)CC3)cc2)nn1C,14.8 µM (active)
20,C[C@@H]1CC=CC=CC=CC=C[C@@H](O[C@@H]2O[C@H](C)[C@@H](O)[C@H](N)[C@H]2O)C[C@@H]2O[C@](O)(C[C@@H](O)C[C@@H]3O[C@@H]3C=CC(=O)O1)C[C@H](O)[C@@H]2C(=O)O,11.8 µM (active)

# Experiment: Quantitative High-Throughput drug screen in 47 multiple myeloma cell lines against the NCATS MIPE library collection: EJM_DSMZ cell viability assay (AID 1918926; further: nearly all actives have a fitted effect of over 30% in size)
# Conditions: EJM myeloma cell viability, CellTiter-Glo ATP, 48 h; series mostly up to 45.8 µM
# Procedure, shortened: as §1
row,SMILES,Potency
1,Cc1cc(CS(=O)(=O)c2ccccc2)cc(OCc2ccc(CN3CCC[C@H]3CO)cc2)c1,inactive
2,COc1cc(C=CC(=O)O)ccc1O,inactive
3,Cc1cccc(Nc2nc(N[C@@H]3CCCC[C@H]3N)ncc2C(N)=O)c1,20.9 µM (active)
4,CC(C)(F)C[C@H](N[C@@H](c1ccc(-c2ccc(S(C)(=O)=O)cc2)cc1)C(F)(F)F)C(=O)NC1(C#N)CC1,inactive
5,C=C1[C@H](n2cnc3c(=O)[nH]c(N)nc32)C[C@H](O)[C@H]1CO,inactive
6,CC[C@H](C)n1cc(C)c2c(C(=O)NCc3c(C)cc(C)[nH]c3=O)cc(-c3ccc(N4CCNCC4)nc3)cc21,20.9 µM (active)
7,Cc1nc(NC(=O)N2CCC[C@@H]2C(N)=O)sc1-c1csc(C(C)(C)C)n1,8.33 µM (active)
8,CCOC(=O)[C@H]1O[C@H]1C(=O)N[C@@H](CC(C)C)C(=O)NCCC(C)C,inactive
9,OC(c1cc(C(F)(F)F)nc2c(C(F)(F)F)cccc12)C1CCCCN1 (centres undefined),18.7 µM (active)
10,CC(=O)N1CCN(c2ccc(OCc3nn(C)c(C)c3-c3cccc4c(CCCOc5cc(C)c(Cl)c(C)c5)c(C(=O)O)n(Cc5cccnc5)c34)cc2)CC1,20.9 µM (active)
11,CCC(=O)NCC[C@@H]1CCc2ccc3c(c21)CCO3,inactive
12,CC1=C(CC(=O)O)c2cc(F)ccc2C1=Cc1ccc(S(C)=O)cc1 (centres undefined),0.59 µM (active)
13,Oc1cc(O)cc(C=Cc2ccc(O)c(O)c2)c1,20.9 µM (active)
14,CC(C)n1c(C=C[C@H](O)C[C@H](O)CC(=O)O)c(-c2ccc(F)cc2)c2ccccc21,inactive
15,CCC[C@@H](NC(=O)[C@@H]1[C@H]2CCC[C@@H]2CN1C(=O)[C@@H](NC(=O)[C@@H](NC(=O)c1cnccn1)C1CCCCC1)C(C)(C)C)C(=O)C(=O)NC1CC1,inactive
16,O=C(NC[C@H](O)CO)c1ccncc1Nc1ccc(I)cc1F,18.7 µM (active)
17,Cc1ccc(NC(=O)Nc2cc(C(F)(F)F)ccc2F)cc1Nc1ccc2c(c1)NC(=O)C2=Cc1ccc[nH]1,26.4 µM (active)
18,CN1[C@H]2CC[C@H]1CC(OC(=O)c1c[nH]c3ccccc13)C2 (some centres undefined),inactive
19,Cc1c(-c2cccc3c(CCCOc4cccc5ccccc45)c(C(=O)O)n(Cc4cccnc4)c23)c(COc2ccc(N3CCN([S+](=O)([O-])N(C)C)CC3)cc2)nn1C,14.8 µM (active)
20,C[C@@H]1CC=CC=CC=CC=C[C@@H](O[C@@H]2O[C@H](C)[C@@H](O)[C@H](N)[C@H]2O)C[C@@H]2O[C@](O)(C[C@@H](O)C[C@@H]3O[C@@H]3C=CC(=O)O1)C[C@H](O)[C@@H]2C(=O)O,inactive
